Experimental data: PubChem BioAssay (NCATS)
Results filed as inconclusive are left out. Active and inactive are the calls of the source. Unless noted, the call rests on the fitted dose curve; in most records, active means well fitted curve in the direction sought with a large enough effect; inconclusive means small, poorly fitted or top-dose-only effect, or another doubt; inactive means no such curve, though single readings can be large; an effect the other way counts as inactive or inconclusive.

Legend:
[1] = qHTS for Activators of Parkin Expression: LOPAC Validation Assay (FLuc Reporter) (AID 720573;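 further: 0% = DMSO and 100% = positive control compounds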)
Method in brief: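 FLuc signal from Parkin-promoter coincidence reporter neuronal cells, normalized to DMSO and positive control (100%). Cells (1,500/well) pre-incubated 24 h, then exposed to LOPAC compounds in 7-point dose response for 24 h at 37 C, 5% CO2.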

[2] = biological target: T1, Hexokinase-4 (Homo sapiens) + Glucokinase regulatory protein (Homo sapiens) (UniProt P35557+Q14397); assay: qHTS assay for inhibitors of recombinant human GCK-GKRP interaction: Diaphorase-coupled assay (AID 743205)
Method in brief: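 A kinetic fluorescence read (Ex 525/Em 590 nm, every minute for 30 minutes) tracked resorufin from a G6PDH-diaphorase coupled GCK reaction. It contained 10 nM GST-GCK, 10 nM FLAG-GKRP, 5 mM glucose, 0.4 mM ATP in Hepes pH 7.6. Normalized to with/without-enzyme DMSO controls.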

[3] = biological target: T1, Hexokinase-4 (Homo sapiens) + Glucokinase regulatory protein (Homo sapiens); assay: qHTS assay for inhibitors of recombinant human GCK-GKRP interaction: ADP-Glo assay (AID 743206);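 further: plate controls were DMSO plus enzyme for no effect and no enzyme for full effect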
Method in brief: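 Pin-transferred compounds meet a 15 nM GST-GCK/15 nM FLAG-GKRP/2 uM S6P mix (dispense concentrations). ATP is then added to 0.4 mM final with 5 mM glucose, and the reaction runs 60 min at room temperature. ADP is quantified luminescently.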

[4] = biological target: T1, Hexokinase-4 (Homo sapiens) + Glucokinase regulatory protein (Homo sapiens); assay: qHTS assay for inhibitors of recombinant human GCK-GKRP interaction: HTRF assay (AID 743207);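 further: 0% = DMSO with GCK present and -100% = DMSO wells lacking GCK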
Method in brief: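 After 60 min equilibration at room temperature with anti-FLAG XL665 and anti-GST antibodies, FRET ratio (665/615 nm, excitation 320 nm) was read. Proteins: GST-GCK and FLAG-GKRP, each 5 nM, plus 2 uM S6P, pH 7.1 buffer; GCK-free wells define minimum signal.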

[5] = biological target: Atrial natriuretic peptide receptor 1 (Homo sapiens) (UniProt P16066); assay: Natriuretic polypeptide receptor (hNpr1) antagonism - Pilot screen (AID 1347049; calls by dose curve;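 further: HEK293 cells with hNpr1 and GloSensor cGMP luciferase stimulated by 0.1 nM hNppA; agonist-evoked cGMP luminescence read 20 min after hNppA addition; series mostly up to about 58 µM; on the % scale 0 is the no-effect control and ±100 the full control effect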)
Method in brief: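 Cells expressing receptor plus cGMP biosensor are seeded and incubated overnight at 37C, then loaded with GloSensor reagent (2% final) at room temperature for 2 h. Library compounds go on for 30 min. A pre-read precedes agonist (hNppA, 0.1 nM final) and a 20-min readout.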

[6] = biological target: Atrial natriuretic peptide receptor 2 (Homo sapiens) (UniProt P20594); assay: Natriuretic polypeptide receptor (hNpr2) antagonism - Pilot subtype selectivity assay (AID 1347050; calls by dose curve; further: on the % scale 0 is the no-effect control and ±100 the full control effect)
Method in brief: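 Read-out: GloSensor luminescence (CCD imager), baseline vs post-stimulation. HEK293 cells expressing hNpr2; compounds pre-incubated 30-50 min at ambient temperature; hNppC 1 nM final, 20 min.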

[7] = NS1 protein of Zika virus - qHTS assay to identify small molecule inhibitors in human HEK 293 cells (AID 1347053);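 further: series mostly up to about 46 µM; plate controls were infected untreated cells for no effect and uninfected cells for full effect; nearly all actives have a fitted effect of over 55% in size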
Method in brief: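 Compound-treated (1 h pre-infection) HEK 293 cells infected with ZIKV MR766, MOI = 0.5; after 24 h at 37 C, NS1 read by TR-FRET; data normalized to uninfected and infected controls.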

[8] = biological target: T2, Tyrosine-protein phosphatase non-receptor type substrate 1 (Homo sapiens) + Leukocyte surface antigen CD47 (Homo sapiens) (UniProt P78324+Q08722); assay: CD47-SIRPalpha protein protein interaction - LANCE assay qHTS validation (AID 1347057; active means well fitted curve in the direction sought with a large enough effect in the signal ratio, with a control signal flat, not every such curve was filed as active; the % refers to the signal ratio; further: series mostly up to about 38 µM; 0% is about no effect)
Method in brief: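 Inhibition of soluble CD47/SIRPalpha ectodomain association by titrated compounds, measured as 665/615 nm time-resolved FRET ratio after sequential 30 min room-temperature incubations.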

[9] = biological target: T2, Tyrosine-protein phosphatase non-receptor type substrate 1 (Homo sapiens) + Leukocyte surface antigen CD47 (Homo sapiens); assay: CD47-SIRPalpha protein protein interaction - Alpha assay qHTS validation (AID 1347059);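 further: bead proximity luminescence from CD47 binding SIRPalpha after compound preincubation with SIRPalpha; on the % scale 0 is the no-effect control and ±100 the full control effect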
Method in brief: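 In PBS (pH 7.4) with 0.05% IGEPAL CA-630, compound is preincubated with biotin-Avi-SIRPalpha ectodomain before His-CD47 ectodomain and affinity beads are added. Light-protected room-temperature incubations; AlphaScreen readout.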

[10] = biological target: Parathyroid hormone/parathyroid hormone-related peptide receptor (Homo sapiens) (UniProt Q03431); assay: qHTS for PTHR1 Agonists: Optimization Screen against the NCGC LOPAC library (AID 1347079);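 further: GloSensor cAMP luminescence in HEK-293 GP2 cells expressing human PTHR1 with IBMX; 0% is about no effect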
Method in brief: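 Signal increase flags agonism. GP2 cells, derived from HEK-293, express human PTHR1 and a GloSensor cAMP construct.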

[11] = tested on: Zika virus NS2B-NS3 protease (unlinked); assay: Optimization of GU AMC qHTS for Zika virus inhibitors: Unlinked NS2B-NS3 protease assay (AID 1347151); further: potency means the concentration at half of the fitted maximal effect; nearly all actives have a fitted effect of over 80% in size
Method in brief: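 Fluorescence gain (340/450 nm) over 15 min at room temperature, ~20% conversion, gave percent inhibition fitted to a 4-parameter Hill equation; enzyme was unlinked NS2B-NS3 (25 nM final), pH 8.0 Tris buffer.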

[12] = biological target: Lysine-specific demethylase 5B (Homo sapiens) (UniProt Q9UGL1); assay: Optimization screen for KDM5B Histone Demethylases FDH coupled qHTS against the LOPAC library (AID 1347166); further: 0% is about no effect
Method in brief: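 KDM5BDeltaAP (200nM final) in 50mM HEPES pH 7.5, 0.01% Tween-20 was preincubated with compound for 10 min at room temperature. A substrate mix of 12.5uM H3K4Me3, 25uM a-ketoglutarate, ascorbate, Fe2+, NAD+ and formaldehyde dehydrogenase was then added. NADH fluorescence (340/450 nm) was read initially and after 30 min.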

[13] = qHTS to identify inhibitors of the type 1 interferon - major histocompatibility complex class I in skeletal muscle: primary screen against the NCATS LOPAC collection (AID 1347405);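 further: human myoblasts with HiBiT tag on endogenous HLA-B stimulated by IFN-beta; lytic HiBiT luminescence reporting HLA-B protein level; on the % scale 0 is the no-effect control and ±100 the full control effect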
Method in brief: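 HLA-B HiBiT myoblasts, IFN-b 4 ng/ml, dexamethasone-free medium; compounds 7-pt 1:4.3 titration, top 46 uM final; 24 h at 37 C; Nano-Glo HiBiT lytic reagent, 10 min RT, luminescence.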

[14] = Validation qHTS assay for inhibitors of Activation Induced Cytidine Deaminase (AID): UDG Counterscreen signal (AID 1347427); further: 0% is about no effect
Method in brief: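 Fluorescence at 560 nm excitation, 665 nm emission reports UDG signal after 250 mM NaOH (2x) addition and 30 min. Enzymes (AID 1 uM, UDG 2 U/mL, at 4/3x) preincubated 10 min with compound, then 4 h with 4x 250 nM DJC20/DJC23 substrate at room temperature.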

[15] = biological target: Single-stranded DNA cytosine deaminase (Homo sapiens) (UniProt Q9GZX7); assay: Validation qHTS assay for inhibitors of Activation Induced Cytidine Deaminase (AID): AID signal (AID 1347429); further: on the % scale 0 is the no-effect control and ±100 the full control effect
Method in brief: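 AID+UDG coupled FRET deamination; cpds up to 114 uM final; DJC20/DJC23 substrate, 4 hr RT; NaOH stop, 30 min RT; read Ex 540/Em 590.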

[16] = Primary qHTS for inhibitors of La Crosse Virus (LACV) - induced cell death in SH-SY5Y cells (AID 1508616);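 further: top concentration of the series differs between compounds; 0% = infected DMSO wells and 100% = uninfected DMSO wells; higher means more rescue of cells from virus-induced death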
Method in brief: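 Cytopathicity rescue screen: compounds pinned onto SH-SY5Y cells, which are then infected with LACV (MOI 0.01) and held 6 days at 37C. Percent activity is scaled between infected DMSO control and uninfected DMSO control.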

[17] = Primary qHTS for small molecule stabilizers of the endoplasmic reticulum resident proteome: Secreted ER Calcium Modulated Protein (SERCaMP) assay (AID 1508630); further: on the % scale 0 is the no-effect control and ±100 the full control effect
Method in brief: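 The SH-SY5Y reporter protocol was run at 3 concentrations up to 38.3 uM (primary) or 11 concentrations (follow-up): 16 h compound, 100 nM thapsigargin for 4 h, then extracellular luciferase luminescence.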

Papain (Carica papaya) = Papain (Carica papaya) (UniProt P00784); assay: Primary qHTS assay for inhibitors of the protease papain (AID 1645873)
[18] = Primary qHTS for inhibitors of nuclear receptor binding SET domain protein 2 (NSD2) in an isogenic RCH-ACV NSD2 p.E1099K mutant (9B) (AID 1645876); further: on the % scale 0 is the no-effect control and ±100 the full control effect; nearly all actives have a fitted effect of over 70% in size
[19] = biological target: Metallo-beta-lactamase type 2 (Klebsiella pneumoniae) (UniProt C7C422); assay: qHTS to identify inhibitors of the New Delhi Metallo-beta-lactamase (NDM): assay validation screen against the NCATS LOPAC Collection (AID 1794843)
Method in brief: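 Nitrocefin hydrolysis (50 uM substrate stock) by NDM-1, 2 nM final, was followed by 485 nm absorbance after compound preincubation; buffer was 50 mM HEPES pH 7.0, 1 uM ZnSO4, 0.01% Tween20.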

[20] = biological target: Glutathione peroxidase 1 (Homo sapiens) (UniProt P07203); assay: Primary qHTS Assay for Inhibitors of Recombinant Selenoprotein Glutathione Peroxidase 1 (GPX1) (AID 1845191); further: nearly all actives have a fitted effect of over 65% in size
Method in brief: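 GPX1 10 nM, GR 100 nM, GSH 1 mM, NADPH 0.5 mM, CHP 0.5 mM (final). 30-min cpd preincubation, RT. Ex340/Em450 read t=0, t=15 min.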

[21] = biological target: Phospholipid hydroperoxide glutathione peroxidase GPX4 (Homo sapiens) (UniProt P36969); assay: Primary qHTS Assay for Inhibitors of Recombinant Selenoprotein Glutathione Peroxidase 4 (GPX4) (AID 1845192); details: outcome: dose series up to 50 µM unless noted; further: series mostly up to about 50 µM; on the % scale 0 is the no-effect control and ±100 the full control effect; nearly all actives have a fitted effect of over 65% in size
Method in brief: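 qHTS, GR-coupled: GPX4 200 nM + cpd 30 min RT → GSH 1 mM, NADPH 0.5 mM, GR 100 nM → CHP 0.5 mM start; fluor 340/450 at t0 and t15 min; no-enzyme wells as control.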

[22] = qHTS drug screen for cell cycle checkpoint inhibitors in PARPi-resistant BRCA-mutant ovarian cancer cell lines. (AID 1963452; calls by dose curve); details: PEO1/OlaR viability, CellTiter-Glo luminescence, 96 h, stronger effect = lower value
Method in brief: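 PEO1, PEO4 and PEO1/OlaR ovarian cancer cells, 600 per well, exposed 96 h at 37C to a dilution series. Viability read by CellTiter-Glo luminescence, normalized to DMSO and empty wells; activity summarized as Z-AUC.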

T1 sequence (P35557 whole entry, looked up): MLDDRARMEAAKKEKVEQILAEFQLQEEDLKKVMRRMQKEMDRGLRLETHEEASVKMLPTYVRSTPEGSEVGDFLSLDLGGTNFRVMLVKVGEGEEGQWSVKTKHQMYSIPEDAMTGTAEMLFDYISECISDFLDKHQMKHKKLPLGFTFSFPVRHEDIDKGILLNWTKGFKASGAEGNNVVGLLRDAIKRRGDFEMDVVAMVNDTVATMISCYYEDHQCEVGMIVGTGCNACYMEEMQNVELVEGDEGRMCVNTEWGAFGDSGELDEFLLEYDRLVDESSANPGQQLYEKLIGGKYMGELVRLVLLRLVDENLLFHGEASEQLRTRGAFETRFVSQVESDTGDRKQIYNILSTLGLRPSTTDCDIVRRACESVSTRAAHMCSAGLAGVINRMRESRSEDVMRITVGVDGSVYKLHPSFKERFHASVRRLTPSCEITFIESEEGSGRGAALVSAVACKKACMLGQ
T1 sequence (Q14397 whole entry, looked up): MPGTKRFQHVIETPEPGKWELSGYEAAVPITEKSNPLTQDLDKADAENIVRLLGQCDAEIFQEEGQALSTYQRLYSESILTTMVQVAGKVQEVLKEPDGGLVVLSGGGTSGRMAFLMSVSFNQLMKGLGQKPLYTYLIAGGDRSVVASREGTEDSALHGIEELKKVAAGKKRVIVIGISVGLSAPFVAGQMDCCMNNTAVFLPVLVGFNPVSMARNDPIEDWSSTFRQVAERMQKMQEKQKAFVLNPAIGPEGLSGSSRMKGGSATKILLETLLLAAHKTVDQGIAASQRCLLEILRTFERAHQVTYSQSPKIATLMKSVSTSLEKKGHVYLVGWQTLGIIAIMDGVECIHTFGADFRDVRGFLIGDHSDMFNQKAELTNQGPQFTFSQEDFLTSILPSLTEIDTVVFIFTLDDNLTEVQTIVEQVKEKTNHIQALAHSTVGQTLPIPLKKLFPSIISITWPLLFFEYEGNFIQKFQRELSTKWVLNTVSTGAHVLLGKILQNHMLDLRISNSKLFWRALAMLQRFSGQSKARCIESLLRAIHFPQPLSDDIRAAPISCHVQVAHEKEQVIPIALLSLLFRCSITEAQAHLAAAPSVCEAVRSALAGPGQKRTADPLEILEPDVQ
Sequence of Glutathione peroxidase 1 (Homo sapiens) (P07203 whole entry, looked up): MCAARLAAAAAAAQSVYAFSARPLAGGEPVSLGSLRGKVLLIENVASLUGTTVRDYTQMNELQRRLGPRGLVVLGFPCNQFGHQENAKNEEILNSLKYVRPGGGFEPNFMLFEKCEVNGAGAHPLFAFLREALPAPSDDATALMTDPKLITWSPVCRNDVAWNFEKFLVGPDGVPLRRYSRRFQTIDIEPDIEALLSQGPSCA
T2 sequence (P78324 whole entry, looked up, the tested form may be a part): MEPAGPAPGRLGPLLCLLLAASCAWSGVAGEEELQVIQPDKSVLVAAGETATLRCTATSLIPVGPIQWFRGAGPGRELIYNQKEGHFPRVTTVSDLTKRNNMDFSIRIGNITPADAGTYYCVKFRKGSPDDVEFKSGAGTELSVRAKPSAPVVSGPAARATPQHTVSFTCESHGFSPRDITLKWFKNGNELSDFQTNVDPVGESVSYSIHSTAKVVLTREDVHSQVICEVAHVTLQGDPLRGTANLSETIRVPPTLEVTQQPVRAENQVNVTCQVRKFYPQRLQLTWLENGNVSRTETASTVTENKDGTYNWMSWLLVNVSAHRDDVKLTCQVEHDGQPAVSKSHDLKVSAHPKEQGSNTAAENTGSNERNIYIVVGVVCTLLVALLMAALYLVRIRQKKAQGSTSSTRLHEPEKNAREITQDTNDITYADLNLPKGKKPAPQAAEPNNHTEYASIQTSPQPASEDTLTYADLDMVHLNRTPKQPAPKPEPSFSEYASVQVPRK
T2 sequence (Q08722 whole entry, looked up, the tested form may be a part): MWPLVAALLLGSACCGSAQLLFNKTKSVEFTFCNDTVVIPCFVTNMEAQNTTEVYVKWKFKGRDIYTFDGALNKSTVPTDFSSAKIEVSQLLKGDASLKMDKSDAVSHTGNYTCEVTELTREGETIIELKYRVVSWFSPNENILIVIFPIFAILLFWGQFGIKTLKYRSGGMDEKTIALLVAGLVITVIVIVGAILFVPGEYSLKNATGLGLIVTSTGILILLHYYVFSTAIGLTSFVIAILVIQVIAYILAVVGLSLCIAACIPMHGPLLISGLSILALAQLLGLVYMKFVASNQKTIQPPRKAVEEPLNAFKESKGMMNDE
Sequence of Atrial natriuretic peptide receptor 2 (Homo sapiens) (P20594 whole entry, looked up): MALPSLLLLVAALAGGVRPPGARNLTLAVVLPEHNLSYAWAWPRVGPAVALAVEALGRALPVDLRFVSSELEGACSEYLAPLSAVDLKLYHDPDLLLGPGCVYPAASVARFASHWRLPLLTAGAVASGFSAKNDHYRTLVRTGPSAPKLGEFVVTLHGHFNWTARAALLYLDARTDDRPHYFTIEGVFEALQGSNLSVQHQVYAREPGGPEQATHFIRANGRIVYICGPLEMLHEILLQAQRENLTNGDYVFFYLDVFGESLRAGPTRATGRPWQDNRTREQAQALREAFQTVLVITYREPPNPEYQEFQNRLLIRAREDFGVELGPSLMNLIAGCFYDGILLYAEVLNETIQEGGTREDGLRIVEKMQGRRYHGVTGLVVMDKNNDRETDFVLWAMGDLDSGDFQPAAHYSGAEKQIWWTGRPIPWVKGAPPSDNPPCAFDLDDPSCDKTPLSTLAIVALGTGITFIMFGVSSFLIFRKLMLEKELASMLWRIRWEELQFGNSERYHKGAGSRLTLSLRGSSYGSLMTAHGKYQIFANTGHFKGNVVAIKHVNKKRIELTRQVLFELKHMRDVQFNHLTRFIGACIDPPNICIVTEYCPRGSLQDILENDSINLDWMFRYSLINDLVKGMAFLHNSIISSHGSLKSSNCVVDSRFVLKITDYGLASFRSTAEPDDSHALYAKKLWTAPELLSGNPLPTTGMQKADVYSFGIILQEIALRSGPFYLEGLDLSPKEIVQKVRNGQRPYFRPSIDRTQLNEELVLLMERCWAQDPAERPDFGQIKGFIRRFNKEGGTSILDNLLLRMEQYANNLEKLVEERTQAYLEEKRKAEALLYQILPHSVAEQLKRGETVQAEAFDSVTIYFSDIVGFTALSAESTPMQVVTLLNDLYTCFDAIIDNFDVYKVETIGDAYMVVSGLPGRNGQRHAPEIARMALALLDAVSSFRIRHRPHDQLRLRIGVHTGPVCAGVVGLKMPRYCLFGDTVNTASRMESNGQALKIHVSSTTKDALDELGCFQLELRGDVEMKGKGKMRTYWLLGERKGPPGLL
Sequence of Phospholipid hydroperoxide glutathione peroxidase GPX4 (Homo sapiens) (P36969 whole entry, looked up): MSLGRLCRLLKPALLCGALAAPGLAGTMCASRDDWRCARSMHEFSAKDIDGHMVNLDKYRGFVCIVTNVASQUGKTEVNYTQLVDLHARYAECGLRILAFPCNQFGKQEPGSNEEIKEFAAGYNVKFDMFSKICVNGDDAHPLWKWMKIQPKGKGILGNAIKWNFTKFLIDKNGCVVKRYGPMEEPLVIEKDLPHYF
Sequence of Atrial natriuretic peptide receptor 1 (Homo sapiens) (P16066 whole entry, looked up): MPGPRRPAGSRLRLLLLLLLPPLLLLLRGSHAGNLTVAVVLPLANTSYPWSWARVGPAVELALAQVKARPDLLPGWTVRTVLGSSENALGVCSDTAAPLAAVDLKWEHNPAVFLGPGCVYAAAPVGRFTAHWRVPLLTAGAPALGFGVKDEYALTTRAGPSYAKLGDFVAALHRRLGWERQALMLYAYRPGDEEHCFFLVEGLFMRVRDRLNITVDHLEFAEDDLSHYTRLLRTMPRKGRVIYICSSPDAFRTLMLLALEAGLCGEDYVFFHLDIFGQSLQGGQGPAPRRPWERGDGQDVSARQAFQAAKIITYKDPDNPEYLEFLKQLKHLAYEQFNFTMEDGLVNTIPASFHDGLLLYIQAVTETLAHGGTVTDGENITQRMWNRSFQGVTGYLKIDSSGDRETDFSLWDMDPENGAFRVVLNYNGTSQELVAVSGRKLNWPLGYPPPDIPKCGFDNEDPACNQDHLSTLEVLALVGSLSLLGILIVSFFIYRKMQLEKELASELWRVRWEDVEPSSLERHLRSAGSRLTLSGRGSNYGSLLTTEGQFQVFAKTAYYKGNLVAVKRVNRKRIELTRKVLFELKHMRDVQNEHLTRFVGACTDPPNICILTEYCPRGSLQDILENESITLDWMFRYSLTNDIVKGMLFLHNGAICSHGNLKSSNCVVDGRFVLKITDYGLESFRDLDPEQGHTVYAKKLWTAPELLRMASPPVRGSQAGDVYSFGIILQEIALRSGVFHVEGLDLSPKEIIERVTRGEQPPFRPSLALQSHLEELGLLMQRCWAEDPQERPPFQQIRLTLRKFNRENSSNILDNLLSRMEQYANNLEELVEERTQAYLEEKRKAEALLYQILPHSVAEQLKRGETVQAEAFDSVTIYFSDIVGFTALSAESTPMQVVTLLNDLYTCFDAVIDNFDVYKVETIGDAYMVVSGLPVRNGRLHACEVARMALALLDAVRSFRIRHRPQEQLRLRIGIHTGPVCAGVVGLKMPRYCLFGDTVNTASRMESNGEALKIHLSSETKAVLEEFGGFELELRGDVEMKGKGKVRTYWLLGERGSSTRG
Sequence of Parathyroid hormone/parathyroid hormone-related peptide receptor (Homo sapiens) (Q03431 whole entry, looked up): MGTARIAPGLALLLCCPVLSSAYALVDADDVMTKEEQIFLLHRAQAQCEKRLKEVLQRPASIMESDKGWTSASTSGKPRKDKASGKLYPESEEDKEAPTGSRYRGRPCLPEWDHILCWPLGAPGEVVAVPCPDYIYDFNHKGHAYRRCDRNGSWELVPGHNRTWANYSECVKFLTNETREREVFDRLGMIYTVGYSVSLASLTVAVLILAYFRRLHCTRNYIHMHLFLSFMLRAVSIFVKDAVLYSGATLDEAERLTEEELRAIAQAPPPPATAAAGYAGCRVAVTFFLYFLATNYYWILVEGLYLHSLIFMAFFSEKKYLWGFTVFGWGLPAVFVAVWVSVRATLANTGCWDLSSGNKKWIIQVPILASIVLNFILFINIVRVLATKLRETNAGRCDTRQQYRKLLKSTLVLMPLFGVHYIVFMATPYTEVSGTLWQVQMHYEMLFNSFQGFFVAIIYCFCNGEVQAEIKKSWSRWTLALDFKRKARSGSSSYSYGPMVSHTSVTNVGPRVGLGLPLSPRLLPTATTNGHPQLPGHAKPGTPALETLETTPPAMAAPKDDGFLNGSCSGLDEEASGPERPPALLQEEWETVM

CCc1ccc(/C=C2/SC(=S)NC2=O)cc1
inactive: Potency [1] | outcome [2] | outcome [3] | outcome [4] | Potency [5] | Potency [6] | outcome [7] | outcome [8] | Potency [9] | outcome [10] | outcome [12] | Potency [13] | outcome [14] | Potency [15] | outcome [16] | Potency [17] | Potency (Papain (Carica papaya)) | Potency [18] | Potency [19] | Potency [20] | Potency [21] | Z-AUC [22] 0.0868
0.763: Z-AUC ([22]; measured here: PEO4 Z-AUC)
0.677: Z-AUC ([22]; measured here: PEO1 parental Z-AUC)
active: Potency [11] 23.8 µM
